Test results from PubChem BioAssay (Tox21).
Records with an inconclusive call do not appear. A number with no mark means an inactive call. Calls of active or inactive are those of the source. The call rests on the fitted dose curve; in most records, active means well fitted cell-killing curve with a large enough effect in the repeat runs; inconclusive means weak or mixed curves, or effect the other way; inactive means no such curve, though single readings can be large or run the other way.

Assay: qHTS assay to identify small molecule antagonists of the vitamin D receptor (VDR) signaling pathway - cell viability counter screen (AID 743225); further: nearly all actives have a fitted effect of over 50% in size
Details: VDR-bla HEK293T viability, CellTiter-Glo luminescence, 16 h; series mostly up to 61 µM
Source text: U.S. Tox21 Program National Center for Advancing Translational Sciences [NCATS] NIH Chemical Genomics Center [NCGC] U.S. Environmental Protection Agency [EPA] National Institutes of Environmental Health Sciences [NIEHS] National Toxicology Program [NTP] U.S. Food and Drug Administration [FDA] Tox21 Assay Overview: The vitamin D receptor (VDR), a member of nuclear hormone receptor superfamily, plays a critical role in calcium homeostasis and bone metabolism. It is also involved in cell differentiation and growth, and thrombogenicity. To identify the compounds that inhibit VDR signaling, the VDR-UAS-bla HEK 293T cell line (Invitrogen, Carlsbad, CA, USA) containing a beta-lactamase reporter gene under the control of an upstream activator sequence (UAS) was used to screen the Tox21 10K compound library. The cytotoxicity of the Tox21 compound library against the VDR-bla cell line was tested in parallel by measuring the cell viability using CellTiter-Glo assay (Promega, Madison, WI) in the same wells.
Tox21 Assay Protocol Summary: VDR-bla cells were dispensed at 2,000 cells/5 uL of assay medium per well into black wall/clear-bottom 1536-well plates using a Multidrop Combi (Thermo Fisher Scientific, Waltham, MA) dispenser. After the assay plates were incubated at a 37C and 5% CO2 for 4 h, 23 nL of compounds dissolved in DMSO, positive controls or DMSO only was transferred to the assay plate by a Pintool station (Kalypsys, San Diego, CA), followed by addition of 1 uL of 1-alpha, 25-Dihydroxy Vitamin D3 (3 nM, final concentration in the wells) using a Bioraptr Flying Reagent Dispenser (FRD) workstation (Beckman Coulter, Indianapolis, IN). The plates were incubated at 37C and 5% CO2 for 16 h, and then 1 uL of LiveBLAzerTM B/G FRET substrate was added using a Bioraptr FRD. The plates were incubated at room temperature for 2 h and fluorescence intensity was measured by an Envision plate reader (PerkinElmer, Shelton, CT). For cell viability readout that measures cytotoxicity, 3 ul/well of CellTiter-Glo reagent was added into the assay plates using a Bioraptr FRD. After 30 min incubation at room temperature, the luminescence intensity in the plates was measured using a ViewLux plate reader (PerkinElmer).
On the % scale 0 is the no-effect control and ±100 the full control effect.

Q: Which outcome does the source give for NS(=O)(=O)c1cc2c(cc1Cl)NC(C(Cl)Cl)NS2(=O)=O (stereo not given) here?
A: inactive

Q: With CC1=CC[C@H](CC=O)C1(C)C as the molecule, how does the outcome read?
A: inactive

Q: With CCC1Nc2cc(Cl)c(S(N)(=O)=O)cc2S(=O)(=O)N1 (stereo not given) as the molecule, how does the outcome read?
A: inactive

Q: With CCOC(=O)C(C)(C)C as the molecule, how does the outcome read?
A: inactive

Q: With CN(C)CCOCCN(C)CCO as the molecule, how does the outcome read?
A: inactive

Q: Which outcome does the source give for O=C1c2ccccc2-c2ccccc21 here?
A: inactive

Q: With Cc1oc(=O)oc1CN1CCN(c2cc3c(cc2F)c(=O)c(C(=O)O)c2n3C(C)S2)CC1 (stereo not given) as the molecule, how does the outcome read?
A: inactive

Q: For O=C(CN1CCN(Cc2ccc3c(c2)OCO3)CC1)N1c2ccccc2Sc2ccccc21, which outcome is on record?
A: inactive

Q: For COC(/C=C(\C)CCC=C(C)C)OC, which outcome is on record?
A: inactive

Q: Which outcome does the source give for CC(=O)/C=C/c1ccco1 here?
A: inactive

Q: Which outcome does the source give for NCCc1ccn[nH]1 here?
A: inactive

Q: Which outcome does the source give for CC(=O)OCC(=O)[C@@]1(O)[C@H](OC(C)=O)C[C@H]2[C@@H]3CCC4=CC(=O)C=C[C@]4(C)[C@@]3(F)[C@@H](O)C[C@@]21C here?
A: inactive

Q: Which outcome does the source give for CCOC(=O)C(=O)c1csc(NC=O)n1 here?
A: inactive

Q: With CCC(=O)OCCC(C)CCC=C(C)C (stereo not given) as the molecule, how does the outcome read?
A: inactive

Q: For CC(C)c1ccccc1O, which outcome is on record?
A: inactive

Q: With O=C1CC[C@H](C(=O)N2CCCCC2)N1 as the molecule, how does the outcome read?
A: inactive

Q: Which outcome does the source give for CC(=O)OC(C)c1ccccc1 (stereo not given) here?
A: inactive

Q: With CCN(Cc1cccc(S(=O)(=O)O)c1)c1ccccc1 as the molecule, how does the outcome read?
A: inactive

Q: With COCCOCCOCCOC as the molecule, how does the outcome read?
A: inactive

Q: With O=CO as the molecule, how does the viability change, negative = cytotoxic read?
A: 3.57% [at 6.95 µM]

Q: Which outcome does the source give for CCCCCCCC[Si](OCC)(OCC)OCC here?
A: inactive

Q: Which outcome does the source give for Cc1ccccc1N1CCN(CCc2nnc3n2CCCC3)CC1 here?
A: inactive

Q: Which outcome does the source give for NS(=O)(=O)c1ccc(Cl)c(S(N)(=O)=O)c1 here?
A: inactive

Q: For CCS(=O)(=O)CCn1c([N+](=O)[O-])cnc1C, which outcome is on record?
A: inactive

Q: With CCC(C)(C)C1CCC(=O)CC1 as the molecule, how does the outcome read?
A: inactive

Q: With C=C(C)C(=O)OC1CC(C)CC(C)(C)C1 (stereo not given) as the molecule, how does the outcome read?
A: inactive

Q: Which outcome does the source give for CC(C)(c1ccc(Oc2ccc3c(c2)C(=O)OC3=O)cc1)c1ccc(Oc2ccc3c(c2)C(=O)OC3=O)cc1 here?
A: inactive

Q: For Cc1cc(C)cc([N+](=O)[O-])c1, which outcome is on record?
A: inactive

Q: For CCCCCC1CCCC(=O)O1 (stereo not given), which outcome is on record?
A: inactive

Q: For CCC(C)(CCC(C)C)C(=O)[O-].CCC(C)(CCC(C)C)C(=O)[O-].[Zn+2] (stereo not given), which outcome is on record?
A: inactive

Q: With CC(=O)OC(C(=O)c1ccccc1)c1ccccc1 (stereo not given) as the molecule, how does the outcome read?
A: inactive

Q: With Cc1cc(O)c2c(c1)C(=O)c1cccc(O)c1C2=O as the molecule, how does the outcome read?
A: inactive

Q: For COc1cc([N+](=O)[O-])ccc1N, which outcome is on record?
A: inactive

Q: For CC(C)C(=O)Nc1cccc(C(F)(F)F)c1, which outcome is on record?
A: inactive

Q: Which outcome does the source give for CN=C(NC#N)NCCSCc1csc(N=C(N)N)n1 here?
A: inactive

Q: For CCCCCCCCCCC, which outcome is on record?
A: inactive

Q: For CCNC(=O)/C=C/c1cccc(Br)c1, which outcome is on record?
A: inactive

Q: With C=C(C)C(=O)OCCCCCCOC(=O)C(=C)C as the molecule, how does the outcome read?
A: inactive

Q: With C1CCN2C[C@@H]3C[C@@H](CN4CCCC[C@@H]34)[C@H]2C1 as the molecule, how does the outcome read?
A: inactive

Q: With CCCCCN(CCCOC)C(=O)C(CCC(=O)O)NC(=O)c1ccc(Cl)c(Cl)c1 (stereo not given) as the molecule, how does the outcome read?
A: inactive
